WRN helicase inh-1: WRN helicase (human) inhibition; Q14191; WRN helicase unwinding, fluorescent forked duplex, kinetic; Potency, µM (highest dose often 114 µM), for the others: at the highest dose activity change, negative = inhibition, actives largely listed as inhibitors; 0.46% of 360,000 active; also: % is scaled to controls: 0 for no effect and ±100 for the full control effect; nearly all actives have a fitted effect of over 55% in size
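Kinetic red-fluorescence monitoring (525/598 nm) tracks WRN helicase activity after 100 nM fluorophore-quencher forked duplex and 2 mM ATP are added to 20 nM enzyme pretreated 15 min at room temperature with compound.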
Pol eta inh-1: blocks human DNA polymerase eta activity. Q9Y253. recombinant Pol eta, fluorescent DNA replication assay. Potency, µM (titrated, usually from 114 µM), for the others: at the top dose activity change, negative = inhibition, usual class: inhibitors. 1.2% of 390,000 active. AID 588591; also: % is scaled to controls: 0 for no effect and ±100 for the full control effect
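Pol eta (10 nM) was preincubated with compounds for 15 min at room temperature, after which fluorescent replication substrate (50 nM final) was added to start the reaction. Fluorescence was read kinetically at 0 and 10 min.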
Pol kappa inh-1: DNA polymerase kappa (human) inhibition; purified Pol kappa, fluorescent DNA synthesis assay, 10 min; Potency, µM (top dose mostly 107 µM), inactives show at the top dose activity, negative = inhibition, hits mostly inhibitors; 0.53% of 400,000 active; also: % is scaled to controls: 0 for no effect and ±100 for the full control effect
Target sequence (Q9UBT6 whole entry, looked up): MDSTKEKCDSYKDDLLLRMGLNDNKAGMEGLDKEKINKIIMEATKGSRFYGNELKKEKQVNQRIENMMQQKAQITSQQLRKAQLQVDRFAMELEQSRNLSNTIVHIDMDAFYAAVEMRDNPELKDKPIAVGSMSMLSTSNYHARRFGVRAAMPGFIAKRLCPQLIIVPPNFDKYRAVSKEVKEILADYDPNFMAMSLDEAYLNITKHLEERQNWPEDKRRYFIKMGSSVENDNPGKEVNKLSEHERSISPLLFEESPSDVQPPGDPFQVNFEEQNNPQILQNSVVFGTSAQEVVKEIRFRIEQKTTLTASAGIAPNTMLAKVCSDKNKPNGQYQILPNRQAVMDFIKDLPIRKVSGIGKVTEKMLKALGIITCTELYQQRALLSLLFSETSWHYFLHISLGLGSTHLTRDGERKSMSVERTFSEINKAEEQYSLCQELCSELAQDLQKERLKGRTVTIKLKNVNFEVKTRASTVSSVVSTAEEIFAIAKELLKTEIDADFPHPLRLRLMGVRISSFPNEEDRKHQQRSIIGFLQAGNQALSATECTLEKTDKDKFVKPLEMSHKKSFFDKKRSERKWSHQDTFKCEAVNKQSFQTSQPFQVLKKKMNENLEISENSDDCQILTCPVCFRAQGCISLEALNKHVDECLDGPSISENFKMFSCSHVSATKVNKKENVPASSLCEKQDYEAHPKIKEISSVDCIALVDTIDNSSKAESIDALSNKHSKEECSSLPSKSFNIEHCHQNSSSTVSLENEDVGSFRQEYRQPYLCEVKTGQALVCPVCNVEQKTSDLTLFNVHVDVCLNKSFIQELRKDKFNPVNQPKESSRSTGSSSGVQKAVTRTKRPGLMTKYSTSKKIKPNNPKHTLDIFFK
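10 nM Pol kappa was preincubated with compounds for 15 min at room temperature. Reaction started with 50 nM (final) substrate. Fluorescence read kinetically at 0 and 10 min.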
POLI inh: inhibitors of human DNA polymerase iota. Q9UNA4. Pol iota fluorescent replication assay, 10 min. Potency, µM (highest dose often 115 µM), for the others: at the top dose activity, negative = inhibition, most hits filed as inhibitors. 1% of 390,000 active. AID 588590
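Pol iota at 10 nM preincubated 15 min with compounds at room temperature; reaction started with fluorescent substrate, 50 nM final. Fluorescence read kinetically at 0 and 10 min; buffer-only wells as negative control.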
Pol beta inh: DNA polymerase beta (human) inhibition; Pol beta primer extension/strand displacement, fluorescence kinetic; Potency, µM (series often up to 114 µM), inactives show at the highest dose activity change, negative = inhibition, usual class: inhibitors; 1.3% of 340,000 active; AID 485314; also: % is scaled to controls: 0 for no effect and ±100 for the full control effect
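Pol beta (10 nM) and compounds were preincubated 15 min at room temperature, then 50 nM substrate (final) started primer extension/strand displacement. Reads were taken at 0 and 10 min; concentration-response data were fitted to a four-parameter Hill equation.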
FEN1 inh-1: inhibitors of human flap endonuclease 1; P39748; Recombinant FEN1 flap cleavage, fluorescence, 15 min; Potency, µM (titrated, usually from 114 µM), for the others: at the top dose activity change, negative = inhibition, hits mostly inhibitors; 0.35% of 390,000 active; AID 588795; also: % is scaled to controls: 0 for no effect and ±100 for the full control effect; nearly all actives have a fitted effect of over 65% in size
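In this screen, 50 nM flap DNA substrate was added to 10 nM FEN1 pretreated with compound for 15 min at room temperature; cleavage was followed with reads at 0 and 15 min, and Hill fitting gave concentration–response parameters.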
TbPGK inh: TbPGK inhibition, hit validation; shares compounds with Pol kappa inh-1; TbPGK coupled GAPDH assay, Kinase-Glo luminescence; Potency, µM (highest dose often 57.5 µM), for inactives: at the highest dose activity change, negative = inhibition, most hits filed as inhibitors; 79% of 500 active; AID 686980; also: % is scaled to controls: 0 for no effect and ±100 for the full control effect; nearly all actives have a fitted effect of over 65% in size
POLI cherry-pick: Confirm cherry-picked inhibitors of human polymerase iota | shares compounds with Pol kappa inh-1 | Pol iota primer extension, TAMRA/BHQ fluorescence | Potency, µM, most hits filed as inhibitors | 77% of 1,500 active
Pol kappa inh-2: Pol kappa (human) inhibition, cherry-pick confirmation; shares compounds with Pol eta inh-1; purified Pol-kappa, fluorescent strand-displacement substrate; Potency, µM, hits mostly inhibitors; 76% of 920 active; AID 720501
Pol eta inh-2: confirmation of human DNA polymerase eta inhibitors; shares compounds with Pol eta inh-1; 64% of 2,600 active; Pol eta primer extension, TAMRA/BHQ fluorescence, 10 min; Potency, µM, most hits filed as inhibitors; AID 720502
FEN1 inh-2: confirmation of human FEN1 inhibitors. shares compounds with FEN1 inh-1. FEN1 flap cleavage, TAMRA/BHQ2 fluorogenic DNA substrate. Potency, µM, hits mostly inhibitors. 79% of 880 active; also: nearly all actives have a fitted effect of over 60% in size
WRN helicase inh-2: confirmation of human WRN helicase inhibitors | 63% of 610 active | shares compounds with WRN helicase inh-1 | Potency, µM (top dose mostly 57.1 µM), for inactives: at the highest dose activity, negative = inhibition, usual class: inhibitors | WRN helicase DNA unwinding, fluorescence kinetic; also: nearly all actives have a fitted effect of over 65% in size
TO displacement: counter-screen for WRN helicase inhibitors: DNA binding. shares compounds with WRN helicase inh-1. thiazole orange DNA binding displacement, fluorescence. Potency, µM (top dose mostly 57.1 µM), without a hit: at the top dose activity change, negative = inhibition, actives largely listed as inhibitors. 10% of 610 active. AID 720499;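 also: drop in dye fluorescence marks compound binding to DNA; % is scaled to controls: 0 for no effect and ±100 for the full control effect; nearly all actives have a fitted effect of over 60% in size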
BLM helicase inh: blocks human BLM helicase in WRN counterscreen | shares compounds with WRN helicase inh-1 | Recombinant BLM helicase DNA unwinding, red fluorescence | Potency, µM (top dose mostly 57.1 µM), for inactives: top-dose activity change, negative = inhibition, usual class: inhibitors | 60% of 610 active | AID 720503; also: nearly all actives have a fitted effect of over 60% in size
Numbers without * were called inactive; i = inactive; ? = inconclusive; . = not tested or not shown; [ ] = dose if it differs, or a comment. The list is not random: actives were taken first. Their share in the collection is about 2.4%. Calls follow the shape of the dose curve; as a rule, active = well fitted curve in the direction sought with a large enough effect; inconclusive = small, poorly fitted or top-dose-only effect, or another doubt; inactive = no such curve, though single readings can be large; an effect the other way counts as inactive or inconclusive. Potency is read from the fitted curve at half-maximal effect.

SMILES	WRN helicase inh-1	Pol eta inh-1	Pol kappa inh-1	POLI inh	Pol beta inh	FEN1 inh-1	TbPGK inh	POLI cherry-pick	Pol kappa inh-2	Pol eta inh-2	FEN1 inh-2	WRN helicase inh-2	TO displacement	BLM helicase inh
Cc1nc(S/C(=C\c2ccc(-c3ccc(C(=O)O)c(Cl)c3)o2)C(=O)O)n[nH]1	39.8µM*	5.01µM*	8.91µM*	3.16µM*	10µM*	?	14.6µM*	16.8*	.	5.36*	42.6*	1.21µM*	?	19.2µM*
O=c1c(-c2ccc([N+](=O)[O-])cc2)coc2c(O)c(O)ccc12	22.4µM*	3.16µM*	7.08µM*	8.91µM*	?	?	2.59µM*	.	.	8.49*	.	4.82µM*	-11.0%	4.29µM*
CCN1CCN(c2cccc(Nc3nn4c(=O)c5ccccc5nc4s3)c2)CC1	.	.	.	.	.	.	.	.	.	.	?	.	.	.
COc1ccc(OC)c(Nc2nc(NCCO)c3ccccc3n2)c1	-26.8%[57.1 µM]	?	-11.9%	19.7%	?	?	.	.	.	.	?	.	.	.
CN(C)C(=O)c1ccc(-c2ccc3ncnc(NC4CCNCC4)c3c2)cc1	.	.	6.5%[60.1 µM]	.	.	.	.	.	.	.	.	.	.	.
CCCC[C@H](NC(=O)[C@H](CO)NC(=O)[C@H](Cc1ccc(O)cc1)NC(=O)[C@H](CO)NC(C)=O)C(=O)N[C@@H](CCC(=O)O)C(=O)N[C@@H](Cc1cnc[nH]1)C(=O)N[C@H](Cc1ccccc1)C(=O)N[C@@H](CCCNC(=N)N)C(=O)N[C@@H](Cc1c[nH]c2ccccc12)C(=O)NCC(=O)N[C@@H](CCCCN)C(=O)N1CCC[C@H]1C(=O)N[C@H](C(N)=O)C(C)C	.	.	12.1%[60.1 µM]	.	.	.	.	.	.	.	.	.	.	.
CN1/C(=C\C=C2/SC(=S)N(CC(=O)O)C2=O)C(C)(C)c2ccccc21	50.1µM*	44.7µM*	?	.	39.8µM*	?	.	37.7*	33.6*	33.8*	84.9*	21.5µM*	i	21.5µM*
O=C(O)c1ccccc1-c1c2cc(I)c(=O)c(I)c-2oc2c(I)c(O)c(I)cc12	4.74µM*	15.8µM*	22.4µM*	12.6µM*	.	39.8µM*	10.3µM*	18.9*	29.9*	67.5*	37.9*	21.5µM*	i	19.2µM*
COc1ccc(/C=C2/C(=O)ON=C2C)cc1Cl	?	4.1%	2.2%	17.3%	7.3%	-1.5%	.	.	.	.	.	-8.0%	-7.4%	2.9%
O=C1c2cccc(NCCCNCCO)c2C(=O)c2cccc(NCCCNCCO)c21	10µM*	4.47µM*	31.6µM*	44.7µM*	.	3.55µM*	.	18.9*	16.8*	37.9*	4.26*	1.08µM*	0.857µM*	1.71µM*
